Measured values taken from PubChem BioAssay (Tox21).
Values joined by “and” are separate entries in the source; they are usually repeats but may differ in a detail not shown here. Identical values can stand only once. Results filed as inconclusive are left out. Entries that show only a call come without a potency. Some structures have more than one record in an assay (separate samples or runs), and their calls can disagree. Active and inactive are the calls of the source. Unless noted, calls come from the whole dose curve; as a rule, active = well fitted curve in the direction sought with a large enough effect in the repeat runs; inconclusive = weak or mixed curves; inactive = no such curve, though single readings can be large; an effect the other way counts as inactive or inconclusive.

Tests used:
[1] = qHTS assay to identify small molecule antagonists of the glucocorticoid receptor (GR) signaling pathway - cell viability counter screen (AID 720693); note: nearly all actives have a fitted effect of over 55% in size; note: potency is the fitted concentration of half-maximal effect
[2] = qHTS assay for identifying genotoxic compounds that show differential cytotoxicity against isogenic chicken DT40 cell lines with known DNA damage response pathways - wild type cell line (AID 743012); note: nearly all actives have a fitted effect of over 60% in size; note: potency is the fitted concentration of half-maximal effect
How it was run: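 Endpoint: CellTiter-Glo luminescence, 30 min RT. Cells: wild type DT40, 300/well. Exposure: compounds in DMSO, 40 h, 37 C/5% CO2, after ~0.5 h pre-incubation.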

[3] = qHTS assay for identifying genotoxic compounds that show differential cytotoxicity against isogenic chicken DT40 cell lines with known DNA damage response pathways - Rev3 mutant cell line (AID 743014); note: nearly all actives have a fitted effect of over 55% in size; note: potency is the fitted concentration of half-maximal effect
[4] = qHTS assay for identifying genotoxic compounds that show differential cytotoxicity against isogenic chicken DT40 cell lines with known DNA damage response pathways - Rad54/Ku70 mutant cell line (AID 743015); note: nearly all actives have a fitted effect of over 60% in size; note: potency is the fitted concentration of half-maximal effect
[5] = qHTS assay to identify small molecule antagonists of the androgen receptor (AR) signaling pathway - cell viability counter screen (AID 743033; note: nearly all actives have a fitted effect of over 45% in size; note: potency is the fitted concentration of half-maximal effect)
[6] = qHTS assay to identify small molecule antagonists of the androgen receptor (AR) signaling pathway using the MDA cell line - cell viability counter screen (AID 743041; note: nearly all actives have a fitted effect of over 45% in size; note: potency is the fitted concentration of half-maximal effect)
How it was run: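 Viability read by CellTiter-Fluor fluorescence in the same wells as the antagonist screen, added after 15.5 h of a 16 h, 37C exposure. Human breast carcinoma MDA-kb2 AR-luc cells, compounds co-dosed with agonist R1881.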

[7] = qHTS assay to identify small molecule antagonists of the thyroid receptor (TR) signaling pathway - cell viability counter screen (AID 743064); note: nearly all actives have a fitted effect of over 50% in size; note: potency is the fitted concentration of half-maximal effect
How it was run: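 Plate GH3.TRE-Luc cells; incubate 4 h at 37 °C; add compound, then T3 to 1 nM final; incubate 23.5 h; add CellTiter-Fluor; incubate 30 min at 37 °C, 5% CO2; read fluorescence.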

[8] = target: Androgen receptor (Homo sapiens) (UniProt P10275); assay: qHTS assay to identify small molecule antagonists of the androgen receptor (AR) signaling pathway (AID 743035; active = well fitted inhibition curve with a large enough effect in the signal ratio in the repeat runs, not every such curve was filed as active; the % refers to the signal ratio; note: potency is the fitted concentration of half-maximal effect)
How it was run: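 R1881 agonist challenge of a HEK293 UAS-beta-lactamase AR reporter line in the presence of compound (16 h, 37C); signal taken as FRET fluorescence after 2 h with LiveBLAzer B/G substrate at room temperature.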

[9] = target: Androgen receptor (Homo sapiens) (UniProt P10275); assay: qHTS assay to identify small molecule agonists of the androgen receptor (AR) signaling pathway using the MDA cell line (AID 743040; note: nearly all actives have a fitted effect of over 20% in size)
How it was run: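 Luciferase agonist assay: 16 h compound exposure at 37C without CO2 in MDA-kb2 AR-luc cells, whose MMTV promoter responds to both AR and GR. Luminescence measured after 30 min room-temperature incubation with ONE-Glo.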

[10] = target: Androgen receptor (Homo sapiens) (UniProt P10275); assay: qHTS assay to identify small molecule antagonists of the androgen receptor (AR) signaling pathway using the MDA cell line (AID 743042; note: potency is the fitted concentration of half-maximal effect; nearly all actives have a fitted effect of over 55% in size)
How it was run: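 Antagonist mode: compounds plus R1881 agonist added to MDA-kb2 AR-luc cells, incubated 16 h at 37C. Luciferase reporter luminescence quantified, with multiplexed CellTiter-Fluor readout for cell viability.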

Sequence of Androgen receptor (Homo sapiens) (P10275 whole entry, looked up): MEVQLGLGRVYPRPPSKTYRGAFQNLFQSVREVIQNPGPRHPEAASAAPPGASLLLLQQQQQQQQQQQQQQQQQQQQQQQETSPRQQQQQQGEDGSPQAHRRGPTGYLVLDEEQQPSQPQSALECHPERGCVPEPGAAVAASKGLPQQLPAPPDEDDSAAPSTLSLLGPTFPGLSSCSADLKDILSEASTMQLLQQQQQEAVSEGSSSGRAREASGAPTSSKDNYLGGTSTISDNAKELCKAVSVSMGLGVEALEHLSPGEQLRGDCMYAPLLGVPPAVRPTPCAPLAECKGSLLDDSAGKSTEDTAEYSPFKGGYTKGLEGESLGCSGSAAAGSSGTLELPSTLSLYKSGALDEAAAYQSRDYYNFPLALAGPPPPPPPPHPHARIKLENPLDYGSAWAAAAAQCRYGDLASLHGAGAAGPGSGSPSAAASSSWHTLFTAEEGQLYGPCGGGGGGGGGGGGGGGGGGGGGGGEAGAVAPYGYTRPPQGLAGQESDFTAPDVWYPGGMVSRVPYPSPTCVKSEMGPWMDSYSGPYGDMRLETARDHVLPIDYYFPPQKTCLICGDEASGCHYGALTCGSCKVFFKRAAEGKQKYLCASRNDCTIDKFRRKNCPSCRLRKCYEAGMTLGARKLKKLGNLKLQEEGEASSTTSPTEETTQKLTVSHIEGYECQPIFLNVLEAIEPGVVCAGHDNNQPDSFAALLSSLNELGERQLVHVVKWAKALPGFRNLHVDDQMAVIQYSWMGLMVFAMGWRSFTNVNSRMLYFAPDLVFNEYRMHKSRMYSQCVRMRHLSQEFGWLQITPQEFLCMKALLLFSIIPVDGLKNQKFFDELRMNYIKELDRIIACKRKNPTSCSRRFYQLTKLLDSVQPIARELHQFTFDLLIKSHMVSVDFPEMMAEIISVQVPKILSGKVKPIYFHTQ

SMILES | Potency [1] | Potency [2] | Potency [3] | Potency [4] | Potency [5] | Potency [6] | Potency [7] | Potency [8] | Potency [9] | Potency [10]
CC(C)(C)c1cc([N+](=O)[O-])cc([N+](=O)[O-])c1O | 1.09 µM (active) | 19.3 µM (active) | 21.6 µM (active) | 19.3 µM (active) | 13.8 µM (active) | 24.3 µM (active) | 8.61 µM (active) |  |  | 
Clc1cc(Cl)c(Cl)c(Cl)c1 | inactive | inactive | inactive | inactive | inactive | inactive | inactive |  |  | 
COC(=O)c1cncn1C(C)c1ccccc1 (centres undefined) | inactive | inactive | inactive | inactive | inactive | inactive | inactive |  |  | 
CC[C@H]1C[C@H]2[C@@H]3CCC4=CC(=O)CC[C@@H]4[C@H]3CC[C@]2(C)[C@H]1O | inactive | 16.8 µM (active) | 29.8 µM (active) | 21.1 µM (active) | inactive | inactive | inactive |  |  | 
CN1C(=O)NC(=O)C(C)(C2=CCCCC2)C1=O (centres undefined) | inactive | inactive | inactive | inactive | inactive | inactive | inactive |  |  | 
CCN(C)N=O | inactive | inactive | inactive | inactive | inactive | inactive | inactive |  |  | 
[CH3][Sn]([CH3])([Cl])[Cl] | inactive | 54.5 µM (active) | 62.1 µM (active) and 27.3 µM (active) | 48.6 µM (active) | inactive | inactive | 55.4 µM (active) and inactive |  |  | 
CC(=O)C(C)(C)C | inactive | 45 µM (active) | 3.18 µM (active) | 4.01 µM (active) | inactive | inactive | inactive |  |  | 
C=CCN1CC[C@]23c4c5ccc(O)c4O[C@H]2C(=O)CC[C@@]3(O)[C@H]1C5 | inactive | inactive | inactive | inactive | inactive | inactive | inactive |  |  | 
C=COC(C)=O | inactive | inactive | inactive | inactive | inactive | inactive | inactive |  |  | 
c1ccc(CN2CCNCC2)cc1 | inactive | inactive | inactive | inactive | inactive | inactive | inactive |  |  | 
CCOP(O)OCC | inactive | inactive | inactive | inactive | inactive | inactive | inactive |  |  | 
O=C=Nc1ccc(Cl)cc1 | inactive | 27.3 µM (active) | 54.5 µM (active) | 27.3 µM (active) | inactive | inactive | inactive |  |  | 
O=C(N[C@H](c1ccccc1)[C@@H]1CN2CCC1CC2)c1c(Cl)ccc(C(F)(F)F)c1Cl | inactive | 22 µM (active) | 39.2 µM (active) | 24.7 µM (active) | inactive | inactive | 15.6 µM (active) |  |  | 
C=CCC1([C@H](C)CCC)C(=O)NC(=O)NC1=O | inactive | inactive | inactive | inactive | inactive | inactive | inactive |  |  | 
O=C(O)CC(Cl)C(=O)O (centres undefined) | inactive | inactive | inactive | inactive | inactive | inactive | inactive |  |  | 
ClCc1ccccc1 | inactive | inactive | inactive | inactive | inactive | inactive | inactive |  |  | 
O=Cc1ccc(Cl)cc1Cl | inactive | inactive | inactive | inactive | inactive | inactive | inactive |  |  | 
Cl/C=C\Cl | inactive | inactive | inactive | inactive | inactive | inactive | inactive |  |  | 
ClC=C(Cl)Cl | inactive | inactive | inactive | inactive | inactive | inactive | inactive |  |  | 

SMILES | Potency [1] | Potency [2] | Potency [3] | Potency [4] | Potency [5] | Potency [6] | Potency [7] | Potency [8] | Potency [9] | Potency [10]
C=CC(=O)OCC(C)O (centres undefined) | inactive | inactive | inactive | inactive | inactive | inactive | inactive |  |  | 
Nc1nc(N)nc(N)n1 | inactive | inactive | inactive | inactive | inactive | inactive | inactive |  |  | 
COc1c(C(C)(C)C)cc([N+](=O)[O-])c(C)c1[N+](=O)[O-] | inactive | inactive | inactive | inactive | inactive | inactive | inactive |  |  | 
CC(=O)CCC(C)=O | inactive | inactive | inactive | inactive | inactive | inactive | inactive |  |  | 
O=S(=O)(Cl)c1ccccc1 | inactive | inactive | inactive | inactive | inactive | inactive | inactive |  |  | 
COc1nn(C(=O)NS(=O)(=O)c2ccccc2OC(F)(F)F)c(=O)n1C | inactive | inactive | inactive | inactive | inactive | inactive | inactive |  |  | 
O=[N+]([O-])c1ccc(F)c([N+](=O)[O-])c1 | inactive | inactive | inactive | inactive | inactive | 55 µM (active) | inactive |  |  | 
C=CC(C)=O | inactive | inactive | inactive | inactive | inactive | inactive | inactive |  |  | 
[O-][Cl+]O | inactive | inactive | inactive | inactive | inactive | inactive | inactive |  |  | 
Cn1cc[n+](C)c1 (tested in a mixture with another compound) | inactive | inactive | inactive | inactive | inactive | inactive | inactive |  |  | 
N#Cc1ccc(Cl)cc1 | inactive | inactive | inactive | inactive | inactive | inactive | inactive |  |  | 
CCCCN=C=O | inactive | inactive | inactive | inactive | inactive | inactive | inactive |  |  | 
CC/C(=N\OC/C=C/Cl)C1=C(O)CC(C2CCOCC2)CC1=O (centres undefined) | inactive | inactive | inactive | inactive | inactive | inactive | inactive |  |  | 
C=CC(=O)OC(C)(C)C | inactive | inactive | inactive | inactive | inactive | inactive | inactive |  |  | 
O=[N+]([O-])c1cc(C(F)(F)F)cc([N+](=O)[O-])c1Cl | inactive | inactive | inactive | inactive | inactive | 43.5 µM (active) | 61.4 µM (active) |  |  | 
CCC(COC(=O)c1cc(OC)c(OC)c(OC)c1)(c1ccccc1)N(C)C (centres undefined) | inactive | 5.96 µM (active) | 3.35 µM (active) | 6.68 µM (active) | inactive | inactive | inactive |  |  | 
C=C(C#N)CCC#N | inactive | inactive | inactive | inactive | inactive | inactive | inactive |  |  | 
CCCCOC(=O)c1ccccc1C(=O)OCc1ccccc1 | inactive | inactive and 48.6 µM (active) | inactive | 51.4 µM (active) | inactive | inactive | inactive |  |  | 
ClCC(Br)CBr (centres undefined) | inactive | inactive | inactive | inactive | inactive | inactive | inactive |  |  | 
O=[N+]([O-])c1ccccc1CCl | inactive | inactive | inactive | inactive | inactive | inactive | inactive |  |  | 

SMILES | Potency [1] | Potency [2] | Potency [3] | Potency [4] | Potency [5] | Potency [6] | Potency [7] | Potency [8] | Potency [9] | Potency [10]
CNC(C)Cc1ccccc1OC (centres undefined) | inactive | inactive | inactive | inactive | inactive | inactive | inactive |  |  | 
CC(Cl)C(C)Cl (centres undefined) | inactive | inactive | inactive | inactive | inactive | inactive | inactive |  |  | 
CCOP(=S)(OCC)SCSCC | inactive | 54.5 µM (active) | 27.3 µM (active) | 48.6 µM (active) | inactive | inactive | inactive |  |  | 
CCCCCCC#N | inactive | inactive | inactive | inactive | inactive | inactive | inactive |  |  | 
O=C(NC(=O)c1c(F)cccc1F)Nc1ccc(OC(F)(F)C(F)OC(F)(F)F)c(Cl)c1 (centres undefined) | inactive | 6.68 µM (active) | 4.22 µM (active) | 1.06 µM (active) | inactive | inactive | inactive |  |  | 
COC(=O)C(Br)CBr (centres undefined) | inactive | inactive | inactive | inactive | inactive | inactive | inactive |  |  | 
C[C@H]1CNCCc2ccc(Cl)cc21 | inactive | 26.6 µM (active) | 13.3 µM (active) |  | inactive | inactive | inactive |  |  | 
Nc1nc(=S)[nH][nH]1 | inactive | inactive | 48.6 µM (active) |  | inactive | inactive | inactive |  |  | 
CN1C[C@H](CNC(=O)OCc2ccccc2)C[C@@H]2c3cccc4c3c(cn4C)C[C@H]21 | inactive | 5.96 µM (active) | 8.41 µM (active) | 8.41 µM (active) |  |  | 9.44 µM (active) |  |  | 
N#CCc1ccccc1 | inactive | inactive | inactive | inactive | inactive | inactive | inactive |  |  | 
c1ccc(C2CC2)c(OCC2=NCCN2)c1 | inactive | inactive |  | inactive | inactive | inactive | inactive | inactive | inactive | 
COP(=O)(OC)O/C(=C/Cl)c1cc(Cl)c(Cl)cc1Cl | inactive | 64.6 µM (active) | 28.8 µM (active) | 64.6 µM (active) |  | inactive |  | 18.4 µM (active) | inactive | 
CNP(=O)(OC)Oc1ccc(C(C)(C)C)cc1Cl (centres undefined) | inactive | 13.7 µM (active) | 19.3 µM (active) | 21.7 µM (active) |  | inactive | inactive |  |  | 
CC(Cl)Cl | inactive | inactive | inactive | inactive | inactive | inactive | inactive |  |  | 
NS(=O)(=O)C(F)(F)C(F)(F)C(F)(F)C(F)(F)C(F)(F)C(F)(F)C(F)(F)C(F)(F)F | 54.9 µM (active) | 54.5 µM (active) | 34.4 µM (active) |  | inactive |  | 61.1 µM (active) |  | inactive | 68.6 µM (active)
COC(C)(C)CCC[C@H](C)C/C=C/C(C)=C/C(=O)OC(C)C | inactive | 21.7 µM (active) | 24.3 µM (active) | 19.3 µM (active) |  |  |  |  | inactive | 
Clc1cccc(SC2CCNCC2)n1 | inactive | inactive | inactive |  | inactive |  | inactive |  |  | 
COCC(C)N(C(=O)CCl)c1c(C)csc1C (centres undefined) | inactive | inactive and 17.2 µM (active) | inactive and 15.4 µM (active) | inactive and 17.2 µM (active) | inactive | inactive | inactive |  |  | 
COP(=S)(Oc1cc(Cl)c(Br)cc1Cl)c1ccccc1 (centres undefined) | inactive | inactive | inactive |  | inactive | inactive |  |  | inactive | 
